MEKK3 PB1 HTS: modulators of MEKK3-MEK5 PB1 binding, primary screen, biochemical, wildtype MEKK3, multiplex bead flow cytometry, Alexa488-MEK5; Mitogen-activated protein kinase kinase kinase 3 (Homo sapiens), Q99759; bead-based flow cytometry, Alexa488-MEK5 binding to MEKK3; actives lie on both sides; 0 = blocked by unlabeled MEK5, 100 = vehicle; binding response (% of control), % at 10 µM; actives 1.4% (n = 290,000); AID 1529, 2009;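 active = binding response more than 3 SD above or below the average of its plate-row segment, actives on both sides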;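 also: Alexa488 bead fluorescence after subtracting the streptavidin-only scavenger bead signal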
NTR1 agonist: agonists of human NTR1, primary screen, imaging, U2OS cells, beta-arrestin-GFP, high content; NTR1-U2OS beta-arrestin-GFP spot imaging, agonist mode; activation, % at 20 µM; actives 0.17% (n = 330,000); AID 493036, 2011;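 active = activation at or above 40% of the spot to cytoplasm intensity ratio, with at least 20 cells analyzed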;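 also: 0% = DMSO without peptide and 100% = 100 nM NTR1 peptide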
Target sequence (P30989 whole entry, looked up): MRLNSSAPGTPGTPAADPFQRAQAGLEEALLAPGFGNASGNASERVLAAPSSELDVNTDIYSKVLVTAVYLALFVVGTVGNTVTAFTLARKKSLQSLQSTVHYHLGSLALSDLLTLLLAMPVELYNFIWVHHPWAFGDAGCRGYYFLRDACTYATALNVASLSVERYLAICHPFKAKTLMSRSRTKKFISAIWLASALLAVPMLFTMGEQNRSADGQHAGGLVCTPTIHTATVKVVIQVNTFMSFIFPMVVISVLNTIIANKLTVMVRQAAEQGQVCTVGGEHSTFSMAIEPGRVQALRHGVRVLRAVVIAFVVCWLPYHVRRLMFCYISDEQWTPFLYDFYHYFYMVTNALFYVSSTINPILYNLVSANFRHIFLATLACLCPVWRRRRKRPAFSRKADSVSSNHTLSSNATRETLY
ANO1 block: TMEM16A chloride channel inhibitors, primary screen, cell-based, HTS | HEK293 TMEM16A/YFP iodide influx fluorescence, ionomycin | Anoctamin-1 (Mus musculus), Q8BHY3 | actives 1.2% (n = 310,000) | normalized B-score (activity score, 25-100; higher = stronger inhibition) at 10 µM;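 active = ratio plate-corrected score three or more library SD toward inhibition, starting fluorescence score within five deviations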;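 also: score derived from kinetic fluorescence span divided by baseline fluorescence per well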
MEKK2wt PB1 HTS: modulators of MEK5 binding to wildtype MEKK2, primary screen, biochemical, multiplex bead flow cytometry, Alexa488-MEK5; Mitogen-activated protein kinase kinase kinase 2 (Homo sapiens), Q9Y2U5; AID 1531, 2009; actives 1.1% (n = 290,000); binding response (% of control), % at 10 µM; Alexa488-MEK5 binding to MEKK2 WT; actives lie on both sides; in the data active = binding response below about 67% or above about 130%
ANO1 activ: TMEM16A chloride channel activators or potentiators, primary screen, cell-based, HTS | Anoctamin-1 (Mus musculus), Q8BHY3 | HEK293 TMEM16A/YFP-H148Q/I152L, iodide quench fluorescence; stronger effect = lower value | B-score at 10 µM | actives 0.3% (n = 340,000) | AID 623877, 2012;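 active = fluorescence-ratio B-score plate-corrected deviation score at least 3 library SD below zero, with starting fluorescence score within 5 deviations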;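 also: channel opened by trigger with iodide after compound preincubation; score built on the fluorescence ratio of max minus min over baseline; more negative score means more quench and so TMEM16A activation or potentiation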
MEKK2mut PB1 HTS: MEK5 binding signal on mutant MEKK2 PB1, primary screen, biochemical, multiplex bead flow cytometry, Alexa488-MEK5; Alexa488-MEK5 binding to MEKK2 mutant; percent response, % at 10 µM; actives 0.35% (n = 290,000); AID 1530, 2009; in the data active = percent response above about 24%, passing the limit was not always enough
MEKK2wt confirm: modulators of MEK5 binding to wildtype MEKK2, confirmation, biochemical, single concentration, multiplex bead flow cytometry; shares compounds with MEKK3 PB1 HTS; binding response (% of control), % at 10 µM; Alexa488-MEK5 binding to MEKK2 WT; actives lie on both sides; actives 2.4% (n = 5,900); in the data active = binding response below about 16% or above about 210%; inactive = in between
MEKK2mut confirm: mutant MEKK2 PB1-MEK5 binding signal retest – biochemical, single concentration, multiplex bead flow cytometry, confirmation; shares compounds with MEKK3 PB1 HTS; Alexa488-MEK5 binding to MEKK2 mutant; percent response, % at 10 µM; actives 2% (n = 5,900); AID 1893, 2009; in the data active = percent response mostly above about 71%, no sharp cut-off; inactive = mostly below about 38%;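 also: higher means compound restores mutant binding toward wildtype level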
MEKK3-MEK5 inh: MEKK3 wild-type PB1 binding to MEK5, inhibitors, confirmation, biochemical, bead multiplex flow cytometry, single concentration, wildtype. shares compounds with MEKK3 PB1 HTS. binding response (% of control), % at 10 µM. AID 1894, 2009. actives 1.8% (n = 5,900). Alexa488-MEK5 binding to MEKK3; stronger effect = lower value;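 active = binding response below 72% of control, or above a set upper limit, though filed actives all read lower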;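 also: 100% = DMSO only wells and 0% = binding blocked by excess unlabeled MEK5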
Starred values were filed as active, the others as inactive; i = inactive; / = no result given; ! = not active in a repeat; [ ] = another dose, or the depositor's remark. Shown are actives, neighbours in structure and some others; about 3.4% of the full set was active somewhere.

SMILES	MEKK3 PB1 HTS	NTR1 agonist	ANO1 block	MEKK2wt PB1 HTS	ANO1 activ	MEKK2mut PB1 HTS	MEKK2wt confirm	MEKK2mut confirm	MEKK3-MEK5 inh
COc1ccc(C(CC(=O)N2CCOCC2)c2c(O)cc(OC)cc2OC)cc1 (centres undefined)	133*	-2	i	165*	i	0	102	4	96
O=C(C[n+]1ccccc1)N/N=C/c1ccccc1C(F)(F)F	105	-1	i	104	i	3	/	/	/
Oc1c(Cl)cc(Cl)cc1/C=N/Nc1ncc(Br)cn1	138*	-1	i	126	i	1	102	-3	100
COc1ccc(NC(=O)CCNC(=O)c2ccco2)cc1OC	101	-2	i	99	i	1	/	/	/
Cc1c(Cl)cccc1NC(=O)C1CCN(S(C)(=O)=O)CC1	104	-1	i	/	i	254*	104	2	106
Cc1cc(C)nc(/N=C(\N)Nc2ccc(OCc3ccccc3)cc2)n1	107	20	100*	114	-7.8*	-2	/	/	/
Cn1nc(-c2ccc(Cl)cc2)c2cc(C(=O)NCCCN3CCCC3)sc21	105	15	i	201*	i	21	176	37	106
CN(C)CCCn1cnc2c(c1=N)C(c1ccccc1)c1ccc3ccccc3c1O2 (centres undefined)	101	14	i	170*	i	26*	194	64	103
N=c1oc2ccccc2cc1-c1nc(-c2ccc(Cl)cc2)cs1	128*	9	i	97	i	-2	91	-9	98
O=[N+]([O-])c1ccc(NN=Cc2cccc([N+](=O)[O-])c2)cc1	/	/	/	/	i	/	/	/	/
CS(=O)(=O)c1ccc(C(=O)OCC(=O)Nc2cccc(S(=O)(=O)N3CCCC3)c2)cc1	/	-1	i	/	i	/	/	/	/
COc1ccc(C(=O)N2CCCC(c3nc(-c4cccs4)no3)C2)cc1OC (centres undefined)	97	0	i	100	/	0	/	/	/
Cc1cccc(C)c1NC(=O)CCn1cnc2ccccc2c1=O	1.0*[inhibitor]	-1	i	-2.0*[inhibitor]	i	-22	101	3	97
CCOC(=O)CN1C(=O)C(C)(C)Oc2ccc(C(=O)Nc3ccccc3)cc21	72*[inhibitor]	-1	i	75	i	-11	101	5	100
Cc1ccc(N2CC(C(=O)Nc3ccc(S(=O)(=O)N4CCCC4)cc3)CC2=O)cc1 (centres undefined)	60*[inhibitor]	1	i	45*[inhibitor]	i	-13	100	9	104
Cn1nnnc1SCC(=O)Nc1ccc(Cl)c(S(=O)(=O)N2CCOCC2)c1	95	2	i	94	i	2	/	/	/
Cc1ccc(S(=O)(=O)n2c([N+](=O)[O-])cnc2C)c(C)c1C	96	0	i	99	i	-4	/	/	/
O=C1/C(=C\c2ccc(-c3ccccc3Cl)o2)SC(=S)N1CC1CCCO1 (centres undefined)	60*[inhibitor]	-2	i	35*[inhibitor]	i	-28	40	-24	82
Cc1cc(C)n2nc(SCC(=O)NCc3ccco3)nc2n1	77*[inhibitor]	-1	i	87	i	-7	104	3	101
Nc1ncnc(N2CCOCC2)n1	/	/	/	/	i	/	/	/	/
CCCCCc1cc(=O)oc2c(C(CCN3CCCC(C)C3)c3ccc4c(c3)OCO4)c(OC)cc(OC)c12 (centres undefined)	122*	35	i	302*	i	74*	270*	109*	118
COc1ccc(OCC(O)CNCCOc2ccccc2OC)c(C(C)(C)C)c1 (centres undefined)	112	9	i	147*	i	25*	128	12	103
NC(=O)C1=C[C@@H](c2ccccc2)C[C@@H](OCc2ccc(CO)cc2)O1	110	11	i	107	i	3	/	/	/
COc1ccc(CNCCC(c2ccc(OC(C)C)cc2)C(C)C)cc1OC (centres undefined)	104	13	i	114	i	6	/	/	/
CC(/C=N/n1c(-c2ccccn2)n[nH]c1=S)=C\c1ccccc1	100	3	i	103	i	5	/	/	/
SMILES	MEKK3 PB1 HTS	NTR1 agonist	ANO1 block	MEKK2wt PB1 HTS	ANO1 activ	MEKK2mut PB1 HTS	MEKK2wt confirm	MEKK2mut confirm	MEKK3-MEK5 inh
CCOc1ccccc1NC(=O)C(Sc1nnnn1C)c1ccccc1 (centres undefined)	98	0	i	96	i	4	/	/	/
O=C(/C=C/c1ccccc1)NC(=S)Nc1ccccc1	122*	7	i	120	i	14	112	7	107
O=C(Cn1cnc2ccccc2c1=O)Nc1ccccc1N1CCOCC1	96	3	i	87	i	-4	/	/	/
O=C(O)/C=C\C(=O)Nc1ccc(Oc2ccccc2)cc1	98	0	i	92	i	0	/	/	/
S=c1[nH]nc(COc2ccc(Cl)cc2)n1Cc1ccco1	155*	0	i	126	i	6	105	2	103
CC1(OC(=O)CCc2ccccc2)C(=O)C=C2C=C(c3ccc(C#N)cc3)N(C3CC3)C=C2C1=O (centres undefined)	125	-2	i	140*	i	4	97	-1	101
CCCCCOc1ccc(CSC(=N)N)cc1[N+](=O)[O-]	108	2	i	148*	i	34*	139	23	112
Cc1noc(C)c1COc1ccccc1C(=O)NCCc1ccc(S(N)(=O)=O)cc1	102	-1	i	99	i	0	/	/	/
Cc1c(NC(=O)c2c(F)c(F)c(F)c(F)c2F)c(=O)n(-c2ccccc2)n1C	104	-1	i	100	i	2	/	/	/

From PubChem BioAssay
